Results as given in PubChem BioAssay AID743366 (National Center for Advancing Translational Sciences (NCATS), 2014).

assay: qHTS profiling of inhibitors of Plasmodium falciparum (HB3) proliferation (acoustic dispense); settings: P. falciparum HB3 in erythrocytes, SYBR Green, 72 h; at 49.8 µM (top of the series) unless noted

Compound	activity (normalised, proliferation)
CN(C(=O)OC(C)(C)C)[C@@H](Cc1ccc(O[S+](=O)([O-])c2cccc3cnccc23)cc1)C(=O)N1CCN(C(=O)OCc2ccccc2)CC1	2.29%
CC[C@@]1(O)C[C@H](O[C@H]2C[C@H](N(C)C)[C@H](O[C@H]3C[C@H](O)[C@H](O[C@H]4CCC(=O)[C@H](C)O4)[C@H](C)O3)[C@H](C)O2)c2c(cc3c(c2O)C(=O)c2c(O)cccc2C3=O)[C@@H]1C(=O)OC	-2.68%
Cn1c(=O)c(-c2c(Cl)cccc2Cl)cc2cnc(Nc3cccc(C(=O)O)c3)nc21	16.3%
Nc1cccc(-c2csc(NC(=O)CCCCCCC(=O)NO)n2)c1	-0.958%
CCOC(=O)[C@H](CCc1ccccc1)N[C@H]1CS[C@H](c2cccs2)CN(CC(=O)O)C1=O	67.9%
CCC(C=C[C@@H]1OC(=O)C=C[C@H]1C)=C[C@H](C)CC=CC(C)=C[C@@H](C)C(=O)[C@@H](C)[C@H](O)[C@@H](C)CC(C)=CC(=O)O	105% [at 1.88 µM]
CCNC(=O)c1noc(-c2cc(C(C)C)c(O)cc2O)c1-c1ccc(CN2CCOCC2)cc1	117%
CCCC[C@@H]1C[C@@H](C(=O)NC([C@H](C)Cl)[C@H]2O[C@H](S)[C@H](O)[C@@H](O)[C@@H]2O)N(C)C1 (stereo partly specified)	3.44%
Cn1c2ccccc2c2c3c(c4c5ccccc5n(CCC#N)c4c21)CNC3=O	106%
CCN(CC)CCCC(C)Nc1ccnc2cc(Cl)ccc12 (stereo unspecified)	-0.388%
CCc1cc(Nc2nccc(-c3c(-c4ccc(OC)c(C(=O)Nc5c(F)cccc5F)c4)nc4ccccn34)n2)c(OC)cc1N1CCC(N2CCN(S(C)(=O)=O)CC2)CC1	0.0178%
